# In PubChem BioAssay (NCI):
# Compounds without any hit were thinned out: in the full panel of roughly 83,000, 20% have a hit.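 Values shown are percent growth following 48 h exposure of cells in 96-well plates to a single concentration of compound; below 10 was considered active.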 A number with no mark means an inactive call. Calls of active or inactive are those of the source.
# Assays:
# Assay in all cases: NCI-60 one-dose screen, 48 h (100 = growth as untreated, 0 = no growth, -100 = all killed)
# Details in all cases: 10 µM unless noted
# DU-145 prostate = test system: DU-145 prostate
# K-562 leukemia = test system: K-562 leukemia
# MALME-3M melanoma = test system: MALME-3M melanoma
# MDA-MB-231 breast = test system: MDA-MB-231 breast
# RXF 393 renal = test system: RXF 393 renal
# SF-268 CNS = test system: SF-268 CNS
# SF-295 CNS = test system: SF-295 CNS
# SF-539 CNS = test system: SF-539 CNS
# UACC-257 melanoma = test system: UACC-257 melanoma
# M14 melanoma = test system: M14 melanoma
SMILES,growth (DU-145 prostate),growth (K-562 leukemia),growth (MALME-3M melanoma),growth (MDA-MB-231 breast),growth (RXF 393 renal),growth (SF-268 CNS),growth (SF-295 CNS),growth (SF-539 CNS),growth (UACC-257 melanoma),growth (M14 melanoma)
Cc1cc(NC(=O)c2cccc(C(F)(F)F)c2)ccc1-n1ccc2c(NC(=O)c3ccccc3)nccc21,112%,91.2%,99.7%,94.9%,118%,103%,102%,95.9%,101%,96.8%
O=C(O)c1ccc(-n2cc(/C=N/Nc3ccccc3F)c(-c3ccc(O)cc3)n2)cc1,97%,13%,92.7%,85.2%,92.6%,78.6%,80.5%,85.9%,103%,73.5%
CCCCCCCCCCCCCCCC(=O)NS(=O)(=O)OC[C@H]1O[C@@H](n2cnc3c(N)ncnc32)[C@H](O)[C@@H]1O,-33.6% (active),8.9% (active),-51.6% (active),-25.6% (active),-83.4% (active),-42.6% (active),-34.6% (active),-69.4% (active),-20.7% (active),-68.2% (active)
CN1CCN(Cn2nc(-c3cc(Cl)cc(Cl)c3Cl)n(/N=C/c3ccc(Cl)cc3)c2=S)CC1,102%,73.9%,101%,83.8%,89.6%,117%,102%,108%,93.6%,96%
OCc1cn(-c2ccc(Cl)cc2)nc1-c1ccc(O)cc1,97%,88%,100%,97.9%,107%,78.6%,100%,93.2%,108%,95%
COc1cc(C(=O)C[n+]2ccccc2)ccc1OC(C)=O,106%,101%,105%,102%,92%,98.4%,97.4%,94.3%,95.4%,94.9%
C[C@]12O[C@H]1[C@H](O)c1c(cc(O)c3c1C(=O)c1cccc(O)c1-3)C2=O,111%,93.9%,100%,94%,123%,107%,102%,99.6%,89%,89.8%
COc1ccc(/C=C/C(=O)c2ccc(NC(=O)CSc3nnc(-c4cc(OC)c(OC)c(OC)c4)o3)cc2)cc1,4.04% (active),-52.2% (active),-70.7% (active),-80.7% (active),-84.3% (active),-76.7% (active),57.6%,-90.3% (active),40.1%,-60.1% (active)
NCC(=O)NS(=O)(=O)OC[C@H]1O[C@@H](n2cnc3c(N)ncnc32)[C@H](O)[C@@H]1O,-31.7% (active),7.38% (active),-2.82% (active),2.61% (active),-36.6% (active),3.78% (active),-33.7% (active),-9.36% (active),27.4%,-23.1% (active)
O=C(Nc1ccc(-n2cc(-c3ccncc3)c(-c3ccc(O)c(Cl)c3)n2)cc1)Nc1ccc(Cl)c(C(F)(F)F)c1,29.5%,17.1%,13.3%,-39.7% (active),-74.4% (active),18.4%,-10.3% (active),13.7%,47.5%,7.1% (active)
Nc1ncnc2c1ccn2-c1cccc(NC(=O)c2cccc(C(F)(F)F)c2)c1,81.8%,59%,98.4%,58.4%,58.5%,67.5%,36.4%,64.4%,93.2%,83.9%
Cc1cccc[n+]1CCC[n+]1ccccc1C,111%,103%,105%,115%,111%,107%,103%,98.9%,111%,89.4%
CCOC(=O)NNc1nncc2ccccc12,115%,81.9%,99.5%,101%,109%,107%,103%,108%,93.3%,108%
CC(C)(C)OC(=O)NCc1cccc(N=C=S)c1,55.7%,37.3%,29.9%,75.4%,-15.7% (active),47.2%,21%,3.66% (active),39.4%,49.3%
Cc1cc[n+](CCCC[n+]2ccc(C)cc2)cc1,101%,109%,97.6%,105%,106%,102%,103%,102%,111%,95.4%
c1ccc2c(c1)Oc1cccnc1-n1nccc1-2,110%,104%,103%,93.5%,107%,102%,108%,106%,102%,101%
CCCCCC/C=N/Nc1ccc([N+](=O)[O-])cn1,103%,96.7%,98.1%,98.7%,104%,103%,95.3%,93.7%,88.7%,90.4%
CCCC(C)(C)COC(=O)c1cccc(N)c1,106%,87%,92%,106%,123%,97.7%,101%,103%,83.3%,99.4%
CCCCCCCCCCCC(=O)OCCNC(=O)C[n+]1ccccc1,131%,117%,96.3%,99.6%,110%,104%,78.7%,105%,106%,102%
Nc1nc(Cl)cc(NCCCCNc2cc(Cl)nc(N)n2)n1,104%,101%,145%,114%,123%,112%,121%,96.5%,105%,117%
Cc1ncc(CO)c(C(=O)O)c1O,102%,93%,95.9%,103%,106%,94.4%,100%,96.6%,107%,93.7%
COc1cc2c(cc1OC)-c1c(oc3c4c(ccc3c1=O)OC(C)(C)C=C4)CO2,90.9%,39.9%,93.2%,81.5%,96.9%,79.4%,51.7%,83.5%,54.8%,83.1%
COc1cccc(C2CC(c3cc(OC)c(OC)c(OC)c3)=NN2)c1 (stereo not given),104%,14.5%,91.6%,98%,83.8%,93%,81.8%,92.2%,99.4%,83%
Cc1nc(N)nc(SCc2ccccc2)c1Br,104%,88.4%,92.6%,91.1%,89.6%,96.1%,99.1%,96.4%,74.1%,104%
Cl[C@@H]1CCO[C@H](c2cc3ccccc3c3ccccc23)C1,102%,95.5%,106%,90.2%,98.8%,97.9%,96.4%,95%,93.4%,95.3%
O=C1/C(=C/c2cccc3cnccc23)Cc2cc(F)ccc21,104%,96.1%,97.9%,93.4%,112%,98.8%,88.4%,94.1%,113%,87.7%
